High-throughput results (PubChem BioAssay)
Hits are enriched below; roughly 0.44% of the tested compounds scored in any of these assays.
RmlC RmlD mix = mixture blocks RmlC and RmlD coupled enzyme activity. RmlC/RmlD coupled enzyme inhibition, 384-well mixture HTS. inhibition, % at 5.5 µM. 110,000 compounds, 0.39% hits. AID 1532; in the data active means inhibition above about 30%, passing the limit was not always enough
YopH PTP inh = blocks Yersinia enterocolitica YopH tyrosine phosphatase | fluorescence Ex485/Em525 | inhibition, % (no concentration beside the values) | 140,000 compounds, 0.16% hits | AID 898; in the data active means inhibition above about 50%
RmlCD artifact = shows fluorescent artifact in RmlC/RmlD assay, dose-response counter-screen | shares compounds with RmlC RmlD mix | RmlC/RmlD assay fluorescence artifact counter-screen | calls only | 360 compounds, 96% hits; call rule not given here;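 further: compound alone with no enzyme and no substrates present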
Numbers stand for hits.

Results for O=C(N/N=C/C=C/c1ccccc1)c1cc2c(ccc3ccccc32)o1 ?
RmlC RmlD mix: inactive; YopH PTP inh: inactive

Results for O=C(Oc1cc2oc(=O)c3c(c2cc1Cl)CCCC3)c1ccco1 ?
RmlC RmlD mix: 141; YopH PTP inh: inactive; RmlCD artifact: active

How did CN(CC(=O)O/N=C(\N)c1ccc([N+](=O)[O-])cc1)S(=O)(=O)c1ccc2ccccc2c1 do in these assays?
YopH PTP inh: inactive

What do the screens show for `CN(C)c1c2ccccc2nc2c(F)c(F)c(F)c(F)c12`?
RmlCD artifact: active

What do the screens show for `CC(=O)Nc1c(NC(C)C)c2ccccc2oc1=O`?
RmlC RmlD mix: inactive; YopH PTP inh: inactive

What do the screens show for `COc1ccc(Oc2c(C)oc3c(CN(C)C)c(O)ccc3c2=O)cc1`?
RmlC RmlD mix: inactive; YopH PTP inh: inactive

What do the screens show for `CC(C)Oc1cc2oc(=O)c3c(c2cc1Cl)CCC3`?
RmlC RmlD mix: inactive; YopH PTP inh: inactive

What do the screens show for `COc1ccc(OC)c(/C=N/NC(=O)CC2C(=O)NN=C2C)c1` (centres undefined)?
RmlC RmlD mix: 54; YopH PTP inh: inactive; RmlCD artifact: active

How did CCN(CC)CCN(C)C1CCC(c2ccccc2)CC1 (centres undefined) do in these assays?
YopH PTP inh: inactive

How did CCOc1ccc(C2OC34CCCCC3C(C#N)(C#N)C2(C#N)C(=N)O4)cc1OC (centres undefined) do in these assays?
RmlC RmlD mix: active; YopH PTP inh: inactive; RmlCD artifact: active

Results for CCNC(=S)N/N=C(\C)c1cccc([N+](=O)[O-])c1 ?
YopH PTP inh: inactive

What do the screens show for `COc1ccc(NC(C)=O)cc1NC(C)C(=O)Nc1cccc2ccccc12` (centres undefined)?
RmlC RmlD mix: inactive; YopH PTP inh: inactive

How did COc1ccccc1CNC(=O)c1c(N)n(CCCN2CCOCC2)c2nc3ccccc3nc12 do in these assays?
YopH PTP inh: inactive

What do the screens show for `Nc1ccc(-c2nc3c(Cl)c(N)ccc3[nH]2)cc1`?
RmlC RmlD mix: 116; YopH PTP inh: inactive; RmlCD artifact: active

Results for CCCCC(=O)NC(=S)Nc1cccc(NC(=O)c2ccco2)c1 ?
YopH PTP inh: inactive

How did Cc1ccc(C2CC(=O)Oc3cc(O)ccc32)cc1 (centres undefined) do in these assays?
RmlC RmlD mix: inactive; YopH PTP inh: inactive

What do the screens show for `CCOC(=O)CC(=O)CSc1nc2c(cc1C#N)CCC2`?
RmlC RmlD mix: 80; YopH PTP inh: inactive; RmlCD artifact: active

How did CC(C)c1cc(NCCCN2CCOCC2)n2c(nc3ccccc32)c1C#N do in these assays?
RmlC RmlD mix: 45; YopH PTP inh: inactive; RmlCD artifact: active

Results for CSc1ccc(/C=N/n2nnnc2N)cc1 ?
RmlC RmlD mix: 69; YopH PTP inh: inactive; RmlCD artifact: active

Results for O=c1cccc2n1Cc1cc3ccccc3nc1-2 ?
RmlC RmlD mix: 55; YopH PTP inh: inactive; RmlCD artifact: active

Results for Cc1cccc2cc(CN(Cc3nnnn3Cc3ccco3)C3CCCC3)c3nnnn3c12 ?
RmlC RmlD mix: inactive; YopH PTP inh: inactive

What do the screens show for `COc1cccc(-c2nc3sc4c(c3c(=O)[nH]2)CCCCC4)c1`?
YopH PTP inh: inactive

Results for COCCNC(=O)c1c(N)n(CCC(C)C)c2nc3ccccc3nc12 ?
RmlC RmlD mix: inactive; YopH PTP inh: inactive

How did O=C(Nc1cccc(Cl)c1)Nc1cccc(Cl)c1 do in these assays?
RmlC RmlD mix: inactive; YopH PTP inh: inactive

What do the screens show for `COc1cccc(/C=N/NC(=O)CC2C(=O)NN=C2C)c1OC` (centres undefined)?
RmlC RmlD mix: inactive; YopH PTP inh: inactive

How did CCC12OC(=N)C(C#N)(C1C)C(C#N)(C#N)C(c1ccccc1)O2 (centres undefined) do in these assays?
YopH PTP inh: inactive

How did COc1cc(-c2cc(C(=O)O)c3cc4c(cc3n2)OCCO4)cc(OC)c1OC do in these assays?
RmlC RmlD mix: inactive; YopH PTP inh: inactive

Results for COC(=O)c1ccc(-c2sc3nc(N4CCOCC4)c4c(c3c2N)CCCC4)o1 ?
RmlC RmlD mix: 116; YopH PTP inh: inactive; RmlCD artifact: active

What do the screens show for `COc1ccc2cc(CN(Cc3cccs3)Cc3nnnn3Cc3ccccc3)c(=O)[nH]c2c1`?
RmlC RmlD mix: inactive; YopH PTP inh: inactive

What do the screens show for `Cc1cccn2c(=O)c3cc(C(=O)NCCc4ccccc4)c(=N)n(CCCn4ccnc4)c3nc12`?
RmlC RmlD mix: 38; YopH PTP inh: inactive; RmlCD artifact: active

Results for COc1ccc(NS(=O)(=O)c2cccc(-c3nnc4n3CCCCC4)c2)cc1 ?
RmlC RmlD mix: inactive; YopH PTP inh: inactive

What do the screens show for `O=c1oc2c(CN3CCOCC3)c(O)ccc2c2c1CCCC2`?
RmlC RmlD mix: 147; YopH PTP inh: inactive; RmlCD artifact: active

What do the screens show for `N#Cc1ccccc1NC(=O)Nc1cccc(Cl)c1`?
RmlC RmlD mix: 44; YopH PTP inh: inactive; RmlCD artifact: active

How did CCOC(=O)C(NCc1ccc2c(c1)OCO2)(NC(=O)c1ccccc1)C(F)(F)F (centres undefined) do in these assays?
RmlC RmlD mix: inactive; YopH PTP inh: inactive

What do the screens show for `Cc1ccc2nc(-c3cc(N)cc(N)c3)oc2c1`?
RmlC RmlD mix: inactive; YopH PTP inh: inactive

Results for O=C(O)c1cc2c(s1)-c1ccccc1OC2 ?
RmlC RmlD mix: inconclusive; YopH PTP inh: inactive

How did CN(C)Cc1c(O)ccc2c3c(c(=O)oc12)CCCCC3 do in these assays?
RmlC RmlD mix: 117; YopH PTP inh: inactive; RmlCD artifact: active

How did CCOC(=O)CC(=O)CSc1nc2c(c(-c3cccs3)c1C#N)CCC2 do in these assays?
YopH PTP inh: inactive

How did O=[N+]([O-])c1ccc(NCCCNS(=O)(=O)c2ccccc2)c(Cl)c1 do in these assays?
YopH PTP inh: inactive

Results for COC(=O)CC(=O)CSc1nc2c(cc1C#N)CCCCC2 ?
RmlC RmlD mix: 138; YopH PTP inh: inactive; RmlCD artifact: active

What do the screens show for `O=C(Oc1ccc2c3c(c(=O)oc2c1)CCC3)c1ccco1`?
RmlC RmlD mix: 187; YopH PTP inh: inactive; RmlCD artifact: active

What do the screens show for `COCCn1c(SCC(=O)Nc2ccc(NC(=O)c3ccco3)c(OC)c2)nc2ccccc2c1=O`?
RmlC RmlD mix: inactive; YopH PTP inh: inactive

How did Cc1cc(=O)oc2c(CN3CCN(C)CC3)c(O)c(Cl)cc12 do in these assays?
YopH PTP inh: inactive

Results for COc1ccccc1N=c1oc2cc(O)ccc2cc1C(=O)NCC1CCCO1 (centres undefined) ?
RmlC RmlD mix: inactive; YopH PTP inh: inactive

How did CCOC(=O)c1c(C)[nH]c(C=C2C(=O)CCCC2=O)c1O do in these assays?
YopH PTP inh: inactive

How did COC(=O)c1ccc(-c2cc(C(=O)O)c3cc4c(cc3n2)OCCO4)cc1 do in these assays?
RmlC RmlD mix: 48; YopH PTP inh: inactive; RmlCD artifact: active

Results for Oc1ccc(-c2nc3ccc4ccccc4c3c3c2CCC3)cc1O ?
YopH PTP inh: inactive

What do the screens show for `CC1CCN(CCCNC(=O)c2coc3nc4ccccc4nc23)CC1`?
RmlC RmlD mix: inactive; YopH PTP inh: inactive

Results for Cc1ccc2c(c1)c1ncnc(N3CCOCC3)c1n2C ?
YopH PTP inh: inactive; RmlCD artifact: active

Results for Cc1nn(-c2nnc(NC3CCCCC3)nn2)c(C)c1Br ?
YopH PTP inh: inactive

How did CCCCc1cc(=O)oc2c(CN(CC)CC)c(O)c(Cl)cc12 do in these assays?
RmlC RmlD mix: 85; YopH PTP inh: inactive; RmlCD artifact: active

Results for CN(C(=O)c1cccnc1)c1nnc(-c2ccccn2)s1 ?
RmlC RmlD mix: 42; YopH PTP inh: inactive; RmlCD artifact: active

How did Cc1cc(N2CCCc3ccccc32)n2ncnc2n1 do in these assays?
RmlC RmlD mix: inactive; YopH PTP inh: inactive

What do the screens show for `O=C(Cn1c(=O)oc2cc(S(=O)(=O)N3CCc4ccccc43)ccc21)N1CCCCC1`?
RmlC RmlD mix: inactive; YopH PTP inh: inactive
